# Results taken from PubChem BioAssay (NCATS).
# Records with an inconclusive call do not appear. Unmarked numbers belong to inactive results. The call rests on the fitted dose curve; in most records, active means well fitted inhibition curve with a large enough effect; inconclusive means small, poorly fitted or top-dose-only effect; inactive means flat fitted curve, though single readings scatter. Where a SMILES comes first, the peptide text is derived from it. Bridges are numbered along the chain shown (N, C = ends). [ ]: non-standard residue; d: D form. hArg = N=C(N)NCCCC[C@H](N)C(=O)O; Mpa = O=C(O)CCS
# Test system: CP268
# Assay: qHTS profiling for inhibitors of Plasmodium falciparum proliferation (AID 504749);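 further: 0% = DMSO vehicle and full inhibition = artemisinin control; nearly all actives have a fitted effect of over 60% in size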
# Conditions: P. falciparum in erythrocytes, SYBR Green DNA, 72 h; series mostly up to 28.7 µM; activity, negative = inhibition: at the top concentration
# Method in brief: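 Three-day growth assay of blood-stage parasites in erythrocytes (0.3% parasitemia, 2.5% hematocrit) at 37 C, 5% CO2, quantified by SYBR Green DNA staining after overnight detergent lysis.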
row,Compound,"activity, negative = inhibition"
1,O=C(Cn1ccnc1[N+](=O)[O-])NCCO,6.87%
2,Cc1c(C)c2c(c(C)c1OC(=O)c1cccnc1)CC[C@@](C)(CCC[C@H](C)CCC[C@H](C)CCCC(C)C)O2,12.1%
3,COc1ccc2cc(CCC(C)=O)ccc2c1,-1.83% [at 12.8 µM]
4,CN(C/C=C/C#CC(C)(C)C)Cc1cccc2ccccc12,3.02%
5,CCN(CC)CCc1nc(-c2ccccc2)no1,0.876% [at 12.8 µM]
6,COc1nccnc1NS(=O)(=O)c1ccc(N)cc1,-1.04%
7,COC(=O)c1ccc(O)cc1,-14.4%
8,CC[N+](CC)(CC(=O)Nc1c(C)cccc1C)Cc1ccccc1,-6.38%
9,CC1CCN(CCCC(=O)c2ccc(F)cc2)CC1,-12.5%
10,COc1ccccc1OC(=O)Oc1ccccc1OC,6.42%
11,CN1CCCN=C1COC(=O)C(O)(c1ccccc1)C1CCCCC1 (centres undefined),-11.3%
12,O=C(/C=C/c1ccccc1)OCc1ccccc1,-3.11%
13,Cc1c(Cn2ccnc2)c2ccccc2n1CCC(=O)O,-1.55%
14,NC(=O)[C@@H]1CSSCCC(=O)N[C@@H](CCCCN=C(N)N)C(=O)NCC(=O)N[C@@H](CC(=O)O)C(=O)N[C@@H](Cc2c[nH]c3ccccc23)C(=O)N2CCC[C@H]2C(=O)N1 ([Mpa][hArg]GDWPC-NH2; disulfide 1-7),5.81%
15,N[C@@H](Cc1ccc(O)cc1)C(=O)O,1.1%
16,CC1CCc2cc(F)cc3c(=O)c(C(=O)O)cn1c23 (centres undefined),-0.62%
17,C[C@@H]1O[C@@H](OC[C@H]2O[C@@H](Oc3c(-c4ccc(O)c(O)c4)oc4cc(O)cc(O)c4c3=O)[C@H](O)[C@@H](O)[C@@H]2O)[C@H](O)[C@H](O)[C@H]1O,2.29%

row,Compound,"activity, negative = inhibition"
1,Cc1onc(-c2ccccc2)c1-c1ccc(S(N)(=O)=O)cc1,-8.5%
2,COc1ccc(C(=O)NCc2ccc(OCCN(C)C)cc2)cc1OC,0.922%
3,Cc1ccsc1C(=CCCN1CCC[C@@H](C(=O)O)C1)c1sccc1C,3.67%
4,CCCCCCCC(=O)OCC(COC(=O)CCCCCCC)OC(=O)CCCCCCC,0.969%
5,CN/C(=C\[N+](=O)[O-])NCCSCc1csc(CN(C)C)n1,2.24% [at 12.8 µM]
6,CCN1CC(CCN2CCOCC2)C(c2ccccc2)(c2ccccc2)C1=O (centres undefined),-10.9%
7,NS(=O)(=O)c1ccc(C(=O)O)cc1,-5.2%
8,CCOC(N)=O,4.06%
9,Cc1c(NC(C)C)c(=O)n(-c2ccccc2)n1C,2.32%
10,CCOc1ccc(C(=O)OCCN(CC)CC)cc1,-0.223%
11,O=C(OOC(=O)c1ccccc1)c1ccccc1,-3.33%
12,C=CCSCC1Nc2cc(Cl)c(S(N)(=O)=O)cc2S(=O)(=O)N1 (centres undefined),1.79%
13,Cc1c(NC(=O)c2cccnc2)c(=O)n(-c2ccccc2)n1C,-7.58% [at 12.8 µM]
14,CCCCCCCCCCC(CO)CCCCCCCC (centres undefined),-22.5%
15,CCOc1cc(NC(C)=O)ccc1C(=O)OC,0.0078%
16,Cc1ncc(CO)c(CN)c1O,0.584%
17,NS(=O)(=O)c1ccc(NC(=O)CCC(=O)O)cc1,-0.795%
